This is part of a sample that, as a whole, favours compounds with a hit. Of some 79,000 tested, about 15% had one in any assay. Calls of active or inactive are those of the source. Cut-off read from the data, not from the text of the source: active = growth inhibition above about 70%; inactive = the rest.
Assays:
[1] = NCI Yeast Anticancer Drug Screen. Data for the rad52 strain (AID 147);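 note: 0% = growth of vehicle-treated control cultures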; conditions: S. cerevisiae rad52 mutant growth inhibition, active compounds read high
Method in brief: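 Measured: yeast growth inhibition. System: strain with a defined DNA damage repair alteration. Reference: vehicle-treated control cultures.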

[2] = NCI Yeast Anticancer Drug Screen. Data for the wt1 strain (AID 149);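 note: 0% = growth of vehicle-treated wt1 cultures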; conditions: S. cerevisiae wt1 strain (SPY 50644) growth inhibition, active compounds read high
Method in brief: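 Measured: growth of wt1 yeast under compound versus vehicle treatment, reported as inhibition.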

[3] = NCI Yeast Anticancer Drug Screen. Data for the rad50EPP+ strain (AID 151);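 note: 0% = growth of vehicle-treated control cultures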; conditions: S. cerevisiae rad50 mutant strain, active compounds read high
Method in brief: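 One strain with a rad50 alteration (rad50EPP+) was compound-treated, its growth then compared to that of vehicle controls.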

[4] = NCI Yeast Anticancer Drug Screen. Data for the mgt1 strain (AID 153); conditions: S. cerevisiae mgt1 mutant growth inhibition, active compounds read high
Method in brief: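 After exposure of the mgt1 yeast mutant to compound, growth was measured and reported as inhibition compared with vehicle controls.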

[5] = NCI Yeast Anticancer Drug Screen. Data for the rad50 strain (AID 155);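 note: 0% = growth of vehicle-only cultures of the same strain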; conditions: S. cerevisiae rad50 strain growth inhibition, active compounds read high
Method in brief: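 Growth of the mutant yeast was measured after compound exposure and referenced to vehicle-treated cultures.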

[6] = NCI Yeast Anticancer Drug Screen. Data for the mec2-1 strain (AID 157); conditions: S. cerevisiae mec2-1 strain, active compounds read high
Method in brief: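 Test agents were screened against the mec2-1 yeast strain, with defined DNA repair or cell cycle alteration. Growth was scored as inhibition against vehicle-only controls.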

[7] = NCI Yeast Anticancer Drug Screen. Data for the rad14 strain (AID 159);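 note: 0% = growth of vehicle-treated control cultures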; conditions: S. cerevisiae rad14 strain growth inhibition, active compounds read high
Method in brief: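 Here, inhibition of yeast growth was measured after compound exposure, using a strain with a genetic defect in DNA damage repair and vehicle-treated cultures as the reference.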

[8] = NCI Yeast Anticancer Drug Screen. Data for the CLN2oe strain (AID 163);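 note: 0% = growth of vehicle-only control cultures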; conditions: S. cerevisiae CLN2oe strain, active compounds read high
Method in brief: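 Here, growth inhibition in a cell-cycle-altered yeast strain after compound exposure was quantified against vehicle control growth.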

[9] = NCI Yeast Anticancer Drug Screen. Data for the cln2 rad14 strain (AID 165);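 note: 0% = growth equal to vehicle treated cultures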; conditions: S. cerevisiae cln2 rad14 strain, active compounds read high
Method in brief: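 Growth of compound-exposed yeast (cln2 rad14 genotype) measured and expressed as inhibition relative to vehicle.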

[10] = NCI Yeast Anticancer Drug Screen. Data for the bub3 strain (AID 167); conditions: S. cerevisiae bub3 mutant strain, active compounds read high
Method in brief: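 Whole-cell yeast assay. The mutant strain was incubated with compounds, and growth inhibition was determined by comparison with vehicle-treated cells.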

[11] = NCI Yeast Anticancer Drug Screen. Data for the wt2 strain (AID 169);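 note: 0% = growth of vehicle-treated yeast cultures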; conditions: S. cerevisiae wt2 strain growth inhibition, active compounds read high
Method in brief: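 Genetically defined yeast strains from a DNA-repair/cell-cycle panel were used. Compound-exposed yeast growth was measured, and the inhibition was calculated relative to vehicle treatment.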

[12] = NCI Yeast Anticancer Drug Screen. Data for the mlh1 strain (AID 171);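 note: 0% = growth of vehicle-treated control cultures of the same strain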; conditions: S. cerevisiae mlh1 strain growth inhibition, active compounds read high
Method in brief: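 Here the genetically defined yeast mutant is grown with each compound, and the extent to which its growth falls below that of vehicle-exposed cells is reported.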

[13] = NCI Yeast Anticancer Drug Screen. Data for the sgs1 strain (AID 173);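 note: 0% = growth of vehicle-only control cultures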; conditions: S. cerevisiae sgs1 mutant, active compounds read high
Method in brief: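 Relative growth inhibition, referenced to vehicle, was determined in a yeast strain with a defined alteration affecting DNA damage repair or cell cycle control after compound exposure.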

[14] = NCI Yeast Anticancer Drug Screen. Data for the mlh1 rad18 strain (AID 175); conditions: S. cerevisiae mlh1 rad18 strain growth inhibition, active compounds read high
Method in brief: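 In this whole-cell yeast screen, a strain with altered DNA damage repair is challenged with compound, and its growth is measured against matched vehicle-treated controls.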

[15] = NCI Yeast Anticancer Drug Screen. Data for the rad18 strain (AID 177); conditions: S. cerevisiae rad18 mutant growth inhibition, active compounds read high
Method in brief: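 Screen uses a yeast strain with a defined lesion in DNA damage repair; compound effect is read as loss of growth compared to untreated vehicle cultures.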

[16] = NCI Yeast Anticancer Drug Screen. Data for the sgs1 mgt1 strain (AID 161);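 note: 0% = growth of cultures given vehicle only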; conditions: S. cerevisiae sgs1 mgt1 strain, active compounds read high
Method in brief: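 Read-out: growth inhibition vs vehicle controls. Cells: mutant yeast strain deficient in DNA damage repair.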

[17] = at 5.0 µM (retest, dose inferred, filed as 0.5)
[18] = at 50.0 µM (retest, dose inferred, filed as 5.0)

Measured: growth inhibition

c1ccc2c(c1)c1ncccc1c1nccnc21
inactive: [1]; at 1.2 µM 2% | [1]; at 3.7 µM 8% | [1]; at 11.0 µM 26% | [1]; at 33.0 µM 48% | [2]; at 1.2 µM -2% | [2]; at 3.7 µM 4% | [2]; at 11.0 µM 11% | [2]; at 33.0 µM 12% | [2]; at 100.0 µM 19% | [3]; at 1.2 µM 15% | [3]; at 3.7 µM 33% | [3]; at 11.0 µM 43% | [3]; at 33.0 µM 69% | [3]; at 100.0 µM 63% | [4]; at 1.2 µM -2% | [4]; at 3.7 µM 0% | [4]; at 11.0 µM -2% | [4]; at 33.0 µM -2% | [4]; at 100.0 µM -2% | [5]; at 1.2 µM -4% | [5]; at 3.7 µM 9% | [5]; [17] -46% | [5]; at 11.0 µM 34% | [5]; at 33.0 µM 55% | [5]; [18] 53% | [6]; at 1.2 µM 1% | [6]; at 3.7 µM 0% | [6]; [17] -47% | [6]; at 11.0 µM 0% | [6]; at 33.0 µM 2% | [6]; [18] -53% | [6]; at 50.0 µM 14.7% | [6]; at 100.0 µM 4% | [7]; at 1.2 µM 3% | [7]; at 3.7 µM 3% | [7]; at 11.0 µM 23% | [7]; at 33.0 µM 16% | [7]; at 100.0 µM 11% | [8]; at 1.2 µM 0% | [8]; at 3.7 µM -5% | [8]; at 11.0 µM -10% | [8]; at 33.0 µM -8% | [8]; at 100.0 µM -7% | [9]; [17] -60% | [9]; [18] -59% | [9]; at 50.0 µM -40.5% | [10]; at 1.2 µM 4% | [10]; at 3.7 µM -2% | [10]; [17] -58% | [10]; at 11.0 µM -1% | [10]; at 33.0 µM -5% | [10]; [18] -60% | [10]; at 50.0 µM -0.35% | [10]; at 100.0 µM -7% | [11]; at 1.2 µM 9% | [11]; at 3.7 µM 14% | [11]; at 11.0 µM 16% | [11]; at 33.0 µM 19% | [11]; at 100.0 µM 22% | [12]; at 1.2 µM -10% | [12]; at 3.7 µM -4% | [12]; at 11.0 µM -2% | [12]; at 33.0 µM 2% | [12]; at 100.0 µM 17% | [13]; at 1.2 µM -12% | [13]; at 3.7 µM -14% | [13]; at 11.0 µM -2% | [13]; at 33.0 µM 3% | [13]; at 100.0 µM 21% | [14]; [17] -97% | [14]; [18] -73% | [14]; at 50.0 µM 33.9% | [15]; at 1.2 µM -10% | [15]; at 3.7 µM -1% | [15]; at 11.0 µM -2% | [15]; at 33.0 µM -1% | [15]; at 100.0 µM 13%
active: [1]; at 100.0 µM 72% | [5]; at 50.0 µM 76.8% | [5]; at 100.0 µM 71%

N/C(=N\OC(=O)NC(Cl)=C(Cl)Cl)c1cc(C(F)(F)F)cc(C(F)(F)F)c1
active: [1]; at 100.0 µM 98% | [2]; at 100.0 µM 97% | [4]; at 33.0 µM 74% | [4]; at 100.0 µM 97% | [5]; at 50.0 µM 89% | [5]; at 100.0 µM 97% | [6]; at 50.0 µM 89.3% | [6]; at 100.0 µM 95% | [7]; at 100.0 µM 96% | [16]; [18] 95% | [16]; at 50.0 µM 89.4% | [9]; [18] 94% | [9]; at 50.0 µM 89% | [10]; [18] 91% | [10]; at 50.0 µM 89.9% | [10]; at 100.0 µM 96% | [11]; at 100.0 µM 96% | [12]; at 100.0 µM 97% | [13]; at 100.0 µM 97% | [14]; at 50.0 µM 88% | [15]; at 33.0 µM 72% | [15]; at 100.0 µM 97%
inactive: [1]; at 1.2 µM -14% | [1]; at 3.7 µM -11% | [1]; at 11.0 µM -2% | [1]; at 33.0 µM 64% | [2]; at 1.2 µM 16% | [2]; at 3.7 µM -13% | [2]; at 11.0 µM -19% | [2]; at 33.0 µM 40% | [3]; at 1.2 µM -30% | [3]; at 3.7 µM -48% | [3]; at 11.0 µM -43% | [3]; at 33.0 µM -35% | [3]; at 100.0 µM 17% | [4]; at 1.2 µM -23% | [4]; at 3.7 µM 7% | [4]; at 11.0 µM 6% | [5]; at 1.2 µM -10% | [5]; at 3.7 µM -20% | [5]; [17] 34% | [5]; at 11.0 µM 6% | [5]; at 33.0 µM 59% | [5]; [18] 54% | [6]; at 1.2 µM -33% | [6]; at 3.7 µM -61% | [6]; [17] 36% | [6]; at 11.0 µM -32% | [6]; at 33.0 µM 33% | [6]; [18] 58% | [7]; at 1.2 µM -53% | [7]; at 3.7 µM -36% | [7]; at 11.0 µM -48% | [7]; at 33.0 µM 18% | [16]; [17] -1% | [9]; [17] 45% | [10]; at 1.2 µM -23% | [10]; at 3.7 µM -9% | [10]; [17] 34% | [10]; at 11.0 µM -30% | [10]; at 33.0 µM 23% | [11]; at 1.2 µM -43% | [11]; at 3.7 µM -32% | [11]; at 11.0 µM -36% | [11]; at 33.0 µM 38% | [12]; at 1.2 µM -27% | [12]; at 3.7 µM -11% | [12]; at 11.0 µM -14% | [12]; at 33.0 µM 57% | [13]; at 1.2 µM -22% | [13]; at 3.7 µM -16% | [13]; at 11.0 µM -9% | [13]; at 33.0 µM 68% | [14]; [17] 42% | [14]; [18] 67% | [15]; at 1.2 µM -20% | [15]; at 3.7 µM -21% | [15]; at 11.0 µM -2%

C/C(=N\NC(=S)N1CCCCC1)c1cccc(C)n1
inactive: [1]; at 1.2 µM -4% | [2]; at 1.2 µM 41% | [3]; at 1.2 µM -8% | [3]; at 3.7 µM 38% | [4]; at 1.2 µM 49% | [5]; at 1.2 µM 23% | [6]; at 1.2 µM 39%
active: [1]; at 3.7 µM 91% | [1]; at 11.0 µM 97% | [1]; at 33.0 µM 99% | [1]; at 100.0 µM 99% | [2]; at 3.7 µM 95% | [2]; at 11.0 µM 98% | [2]; at 33.0 µM 99% | [2]; at 100.0 µM 99% | [3]; at 11.0 µM 95% | [3]; at 33.0 µM 99% | [3]; at 100.0 µM 99% | [4]; at 3.7 µM 94% | [4]; at 11.0 µM 99% | [4]; at 33.0 µM 99% | [4]; at 100.0 µM 98% | [5]; at 3.7 µM 94% | [5]; [17] 89% | [5]; at 11.0 µM 98% | [5]; at 33.0 µM 98% | [5]; [18] 100% | [5]; at 50.0 µM 89.7% | [5]; at 100.0 µM 98% | [6]; at 3.7 µM 92%
